# Source: PubChem (several laboratories)
# This is a sample that favours compounds with a hit; in the whole collection about 12% have one here.
# ROMK mod = human ROMK K+ channel modulation, primary screen; Tet-inducible ROMK, thallium flux fluorescence; actives lie on both sides; 130,000 compounds, 2% hits; B-score at 10 µM; P48048; AID 1918;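 active means signal ratio slope over the read window, or its plate-corrected B-score, at least 3 SD from the plate mean, either direction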;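 further: B-score of the F/F0 ratio slope over 7 to 12 s after thallium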
# Target sequence (P48048 whole entry, looked up): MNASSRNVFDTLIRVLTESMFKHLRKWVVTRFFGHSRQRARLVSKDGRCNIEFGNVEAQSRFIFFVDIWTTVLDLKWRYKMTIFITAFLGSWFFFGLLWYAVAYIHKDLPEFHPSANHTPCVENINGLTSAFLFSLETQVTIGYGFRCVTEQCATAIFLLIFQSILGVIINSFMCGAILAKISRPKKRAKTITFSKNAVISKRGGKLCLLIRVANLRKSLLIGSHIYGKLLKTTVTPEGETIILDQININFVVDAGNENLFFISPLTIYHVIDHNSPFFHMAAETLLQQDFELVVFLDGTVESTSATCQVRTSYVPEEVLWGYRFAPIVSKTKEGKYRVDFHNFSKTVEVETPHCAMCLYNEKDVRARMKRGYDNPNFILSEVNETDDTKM
# WT yeast gro inh = growth inhibition of WT yeast, mitochondrial fusion screen. mitochondrial fusion phenotypic screen, WT strain. inhibition, % at 10 µM. 190,000 compounds, 2.1% hits; in the data active means inhibition above about 58%; tested in S. cerevisiae
# Lmaj promast = inhibitors of Leishmania major promastigote growth; Leishmania major promastigotes, resazurin fluorescence viability; inhibition, % at 10 µM; 200,000 compounds, 9% hits; in the data active means inhibition above about 50%;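 further: promastigotes grown with compound for 44 hours at 28 °C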
# Calpain2 inh = calpain II (pig) inhibition; inhibition, % at 16 µM; 220,000 compounds, 0.37% hits; purified calpain II, fluorogenic peptide substrate, 30 min; AID 1236;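 active means inhibition above about 50%, limit read from the data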
# Cl transport mod = KCC2 (human) Cl- transport modulation; AID 1456; B-score of Tl+ flux slope (higher = more flux/activation; lower = inhibition) at 10 µM; 190,000 compounds, 2.2% hits; KCC2 cells, thallium flux FluoZin-2 fluorescence;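 active means thallium flux slope and its plate-corrected score both differing from the plate sample mean at a set confidence after two filtering rounds, in either direction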;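 further: slope of fluorescence scaled to starting intensity during 10 to 20 s after thallium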
# KCC2 sec1 = confirmation of human KCC2 transport modulators | shares compounds with Cl transport mod | HEK293-KCC2, thallium flux, FluoZin2 fluorescence; stronger effect = higher value | normalised thallium flux (F/F0 slope) at 10 µM | 3,700 compounds, 15% hits | AID 1713;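 active means thallium flux slope above the same plate's solvent-only control mean plus 3 SD; inconclusive means the two replicate wells disagree; inactive means no significant difference from solvent-only control wells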
# KCC2 bumet counter = thallium flux despite bumetanide block in KCC2 cells, secondary assay 3 | shares compounds with Cl transport mod | HEK293-KCC2 + bumetanide/ouabain, thallium flux FluoZin2; stronger effect = higher value | normalized thallium flux at 10 µM | 3,700 compounds, 49% hits;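 active means thallium entry rate above the same plate's blocked-transporter control wells by more than 3 SD; inconclusive means the two repeat wells disagree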;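 further: raw slope of fluorescence over initial fluorescence between 10 and 20 s after thallium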
# KCC2 sec2 = confirmation of human KCC2 transport modulators. shares compounds with Cl transport mod. HEK293-KCC2, thallium flux FluoZin2 fluorescence; actives lie on both sides; F/F0 rise rate, 10–20 s post-thallium. normalized thallium flux at 10 µM. 3,700 compounds, 23% hits. AID 1715;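 active means thallium flux slope more than 3 SD above or below the plate's solvent-only control mean, mostly below; inconclusive means the two repeat wells disagreed; inactive means no significant shift from solvent-only controls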
# HEK293 Tl flux = acts in parental HEK cells, KCC2 counter-screen. 3,700 compounds, 46% hits. HEK293 parental cells, thallium flux FluoZin2, ouabain; baseline-ratio fluorescence slope, 10–20 s after thallium. thallium flux rate (normalised fluorescence) at 10 µM. shares compounds with Cl transport mod;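 active means thallium flux rate significantly above the same plate's solvent-only control wells, beyond their mean plus 3 SD; inconclusive means the two replicate wells gave conflicting results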
# KCC2 ouabain = KCC2 (human) modulation, ouabain retest | 3,700 compounds, 48% hits | shares compounds with Cl transport mod | AID 1717 | raw Tl+ flux slope (below DMSO = inhibition, above = activation) at 10 µM | HEK293-KCC2, thallium flux FluoZin2 fluorescence; bidirectional: low = inhibitor, high = activator;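 active means thallium flux slope beyond 3 SD from same-plate DMSO control mean in most replicates, usually higher, sometimes lower; inconclusive means repeat tests gave conflicting results; inactive means no significant difference from controls in most replicates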;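 further: slope of initial-normalized fluorescence between seconds 10 and 20 after thallium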
# HEK293 Tl flux2 = parental HEK flux effect, counter-screen 2. shares compounds with Cl transport mod. HEK293 parental, thallium flux FluoZin-2 fluorescence slope. thallium flux slope at 10 µM. 3,700 compounds, 33% hits. AID 1718;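 active means thallium flux slope above the same plate's solvent-control mean plus 3 SD in both duplicate wells; inconclusive means duplicate wells that disagreed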;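 further: run without ouabain in cells lacking the KCC2 cotransporter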
# Numbers stand for hits; i = inactive; ? = inconclusive; nt = no result given.
SMILES,ROMK mod,WT yeast gro inh,Lmaj promast,Calpain2 inh,Cl transport mod,KCC2 sec1,KCC2 bumet counter,KCC2 sec2,HEK293 Tl flux,KCC2 ouabain,HEK293 Tl flux2
O=C(CNC(=O)c1ccc(Cl)cc1)N/N=C/c1cccnc1,nt,nt,nt,i,i,nt,nt,nt,nt,nt,nt
Clc1nn2cnnc2c2ccccc12,i,i,i,i,i,nt,nt,nt,nt,nt,nt
C/C(=N\NC(=O)c1cccc([N+](=O)[O-])c1)c1cccc(NC(=O)C2CC2)c1,nt,i,i,i,nt,nt,nt,nt,nt,nt,nt
S=c1[nH]nc(COc2ccc(Cl)cc2)n1C1CCCCC1,i,i,i,i,2.53,i,0.0151,i,0.0119,?,0.0148
O=C(Nc1ccc(Cl)c(S(=O)(=O)N2CCOCC2)c1)c1ccc(OCC2CCCO2)cc1 (centres undefined),i,i,i,i,i,nt,nt,nt,nt,nt,nt
COc1ccc(C2N(c3ccc(C)cc3)CCN2c2ccc(C)cc2)cc1O,i,i,i,i,i,nt,nt,nt,nt,nt,nt
COc1ccc(-c2cc(CCCC(=O)NCCc3cc(OC)ccc3OC)no2)cc1,i,nt,i,i,-4.68,i,i,i,i,i,i
O=C(NCC1CCCCC1)c1cccc(S(=O)(=O)NCc2cccnc2)c1,i,i,i,i,i,nt,nt,nt,nt,nt,nt
CCC(=O)NNC(=O)c1cc(COc2cc(Cl)cc(Cl)c2)on1,i,nt,nt,i,8.6,i,0.018,i,0.017,?,0.014
Cc1cccc(-n2nnc3c(=O)n(Cc4ccccn4)cnc32)c1,i,i,i,i,i,nt,nt,nt,nt,nt,nt
S=C(Nc1ccccn1)NC1CCCCC1,i,nt,nt,i,3.49,i,0.00631,i,i,i,i
Cc1cnc(C(=O)N2CCc3c([nH]c4ccccc34)C2c2ccc(F)cc2)cn1 (centres undefined),i,i,i,i,nt,nt,nt,nt,nt,nt,nt
CCOC(=O)N1CCN(C(=O)CSc2ccc(-c3ccccc3)nn2)CC1,i,i,i,i,-4.18,i,?,0.0277,i,0.0143,i
Cc1snnc1C(=O)NC(=S)Nc1ccccc1,nt,nt,nt,i,52.2,0.0265,0.0893,?,0.0467,0.0642,0.0145
COc1cc(-c2nnc(CSc3nnc(Nc4ccc(C(C)C)cc4)s3)o2)cc(OC)c1OC,nt,i,71.4,i,-4.04,i,i,0.025,i,0.0162,i
CC1=NN(c2nc(-c3ccccc3)cs2)C(=O)C1N=Nc1ccccc1 (centres undefined),i,i,i,i,6.6,i,0.051,i,0.015,?,i
CN(C(=O)CC1C(=O)NCCN1CC1CCCCC1)C1CCOCC1 (centres undefined),nt,nt,nt,i,i,nt,nt,nt,nt,nt,nt
Cc1cc(C(=O)CSc2nnc(-c3cccc(F)c3)n2N)c(C)n1Cc1ccc2c(c1)OCO2,i,i,74.8,i,nt,i,i,i,i,i,i
CC(=O)c1ccc(NC(=S)N2CCN(c3cccc(Cl)c3)CC2)cc1,i,i,i,i,i,nt,nt,nt,nt,nt,nt
Cc1nc(NC(=O)c2ccc(Br)s2)sc1C(=O)N(C)C,i,i,i,i,i,nt,nt,nt,nt,nt,nt
O=C(CSc1nnc(-c2ccccn2)n1Cc1ccco1)c1ccc(Cl)cc1,i,i,i,i,nt,i,?,i,0.00602,i,i
O=C(NC(=S)Nc1cccc2ncccc12)c1ccccc1,i,i,i,i,4.47,i,0.00996,i,0.0111,i,?
CCn1c(SCc2ccc(OC)cc2)nnc1-c1ccncc1,nt,i,i,i,nt,nt,nt,nt,nt,nt,nt
CN(c1cccc(NC(=O)c2ccc(Cl)c(S(=O)(=O)Nc3ccccc3)c2)c1)S(C)(=O)=O,nt,i,i,i,nt,nt,nt,nt,nt,nt,nt
O=C(Nn1c(O)c(C=C2N=c3ccccc3=N2)sc1=S)c1ccccc1,nt,i,i,i,-3.5,i,i,0.022,i,0.0125,i
SMILES,ROMK mod,WT yeast gro inh,Lmaj promast,Calpain2 inh,Cl transport mod,KCC2 sec1,KCC2 bumet counter,KCC2 sec2,HEK293 Tl flux,KCC2 ouabain,HEK293 Tl flux2
Cc1ccc(NC(=S)NNC(=S)NC2CCCCC2)cc1,nt,i,i,i,i,nt,nt,nt,nt,nt,nt
COc1ccc(N(CC(=O)Nc2cccc(C)c2C)S(=O)(=O)c2c(C)n[nH]c2C)cc1,i,i,i,i,nt,i,i,0.024,i,i,i
O=C(NCc1ccco1)c1cc2cc3ccc(Cl)cc3nc2o1,nt,i,i,i,i,nt,nt,nt,nt,nt,nt
COc1ccc(Nc2cc(C)nc(NCc3ccccc3)n2)cc1,nt,nt,nt,i,i,nt,nt,nt,nt,nt,nt
CCc1ccc(-c2cn(C3CCCCC3)c(=S)[nH]2)cc1,i,68.2,i,i,6.02,i,0.05,i,0.0123,0.023,?
CCCOc1ccc(C(=O)NNC(=S)NC(=O)c2ccco2)cc1,nt,nt,nt,i,97,i,i,0.084,0.086,?,0.084
Cc1ccc([N+](=O)[O-])c(C(=O)N/N=C/c2cccs2)c1,i,nt,nt,i,4.5,i,0.014,i,0.011,i,0.014
O=C(CSc1nc2[nH]ncc2c(=O)n1-c1ccccc1)N1CCCCCC1,i,i,i,i,i,nt,nt,nt,nt,nt,nt
CN(Cc1cccs1)C(=O)Cc1csc(-c2ccccc2)n1,i,i,i,i,i,nt,nt,nt,nt,nt,nt
CC1CCC/C(=N\NC(=S)NCc2ccccc2)C1 (centres undefined),nt,i,i,i,8.05,i,0.0104,i,?,i,i
COc1cccc(-n2nc(C(=O)N3CC(C)CC(C)C3)c3ccccc3c2=O)c1 (centres undefined),i,i,i,i,4.4,i,i,i,i,i,i
CSc1n[nH]c(=O)n1C1CCCCC1,nt,nt,nt,i,i,nt,nt,nt,nt,nt,nt
CC(C)CSC1=NSC2=NC(=O)/C(=C\c3cccs3)C(=N)N12,i,i,i,i,41.7,0.00975,0.0895,0.0655,0.0665,0.0748,0.0451
CC(C)(C)NC(=O)C(=O)NNC(=O)c1ccccc1Br,i,i,i,i,9.6,0.015,0.024,i,?,0.03,i
Cc1cc(NC(=O)CCC(=O)N(Cc2ccco2)C2(C(=O)NC3CCCCC3)CCN(C)CC2)no1,nt,i,i,i,-5.88,i,i,i,i,i,i
FC(F)(F)c1cc(-c2ccco2)nc(NCc2ccccc2)n1,i,i,i,i,nt,nt,nt,nt,nt,nt,nt
O=C(Oc1ccccc1)c1c(Cl)cccc1P(=O)(O)O,i,i,i,i,i,nt,nt,nt,nt,nt,nt
CCOC(=O)C1CCN(C(=O)COc2ccc([N+](=O)[O-])cc2)CC1,i,i,i,i,i,nt,nt,nt,nt,nt,nt
S=c1[nH]nc(-c2ccc(Cl)cc2)n1/N=C/C=C/c1ccco1,i,nt,nt,i,29.6,0.0161,0.106,i,0.0358,0.0377,0.0153
CCOc1ccccc1NC(=O)c1cc(C(=O)Nc2ccccc2OCC)cc(N2C(=O)CCC2=O)c1,i,i,i,i,i,nt,nt,nt,nt,nt,nt
COc1ccc(C(=O)NC(=S)N2CCCCC2)cc1[N+](=O)[O-],nt,i,i,i,6.8,i,0.021,i,0.012,i,?
